Out of some 16,000 compounds screened, about 5,800 (36%) were called active. Not shown: some 23% with an inconclusive outcome. The list shows a part of the results. A number with no mark means an inactive call. The call rests on the fitted dose curve; in most records, active means well fitted curve in the direction sought with a large enough effect; inconclusive means small, poorly fitted or top-dose-only effect, or effect the other way; inactive means no such curve, though single readings can be large or run the other way.
Biological target: Cytochrome P450 2C19 (Homo sapiens) (UniProt P33261)
Sequence (P33261 whole entry, looked up): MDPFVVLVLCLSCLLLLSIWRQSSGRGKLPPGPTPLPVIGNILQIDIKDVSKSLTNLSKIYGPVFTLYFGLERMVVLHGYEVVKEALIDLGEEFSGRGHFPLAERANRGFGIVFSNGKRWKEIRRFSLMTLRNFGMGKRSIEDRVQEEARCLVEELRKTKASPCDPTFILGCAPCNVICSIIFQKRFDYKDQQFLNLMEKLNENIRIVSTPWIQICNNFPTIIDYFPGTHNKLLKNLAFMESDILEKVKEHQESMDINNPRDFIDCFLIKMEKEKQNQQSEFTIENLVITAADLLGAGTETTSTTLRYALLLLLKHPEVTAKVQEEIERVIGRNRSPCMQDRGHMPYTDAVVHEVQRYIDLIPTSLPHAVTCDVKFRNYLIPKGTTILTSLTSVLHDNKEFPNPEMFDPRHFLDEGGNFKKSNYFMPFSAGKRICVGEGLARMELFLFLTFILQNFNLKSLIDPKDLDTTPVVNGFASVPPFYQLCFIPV
Test: Cytochrome panel assay with activity outcomes
Conditions: recombinant CYP, pro-luciferin dealkylation, luminescence, p450-cyp2c19; series mostly up to 57.1 µM
On the % scale 0 is the no-effect control and ±100 the full control effect.

| Structure (SMILES) | AC50 | activity, negative = inhibition |
| --- | --- | --- |
| COc1cccc(C2=NOC(C(=O)NCc3ccccc3)C2)c1 (centres undefined) | 3.98 µM (active) |  |
| COCCn1c(=O)c(C)nc2cnc(N3CCNCC3)nc21 | inactive |  |
| COC(=O)C/C=C\[C@@H](C)[C@@H](/C=N\OC[C@@H](O)[C@H]1O[C@H]2OC(C)(C)O[C@H]2[C@@H]1O)NS(=O)(=O)c1ccc(C)cc1 |  | -25.2% [at 11.4 µM] |
| C[C@]1(OC(=O)/C=C\c2ccccc2)C[C@@H](O)[C@@]2(O)C=CO[C@@H](O[C@H]3O[C@@H](CO)[C@@H](O)[C@@H](O)[C@@H]3O)[C@H]21 | inactive |  |
| N#CC1=C(N)OC2=C(CC/C2=C\c2ccccc2)C1c1ccccc1 (centres undefined) | 1.58 µM (active) |  |
| CN1CCC(=NNC(=O)CSCc2ccccc2)CC1 | 17.8 µM (active) |  |
| CO/N=C(\C)CCN1CCCc2nc(C)c(C)cc21 |  | -7.2% [at 11.4 µM] |
| O=C(NCCCN1CCCCCC1)[C@@H](c1ccccc1)C1CCCCC1 | inactive |  |
| CCOC(=O)N/N=C/c1ccc(F)cc1 | inactive |  |
| Cc1nn(Cc2c(F)c(F)c(F)c(F)c2F)c(C)c1NC(=O)c1cccc(COc2ccc(Cl)cc2)c1 | 14.1 µM (active) |  |
| CSc1nc(N)c2ncn([C@H]3O[C@H](COP(=O)(O)OP(=O)(O)O)[C@@H](O)[C@@H]3O)c2n1 | inactive |  |
| CS(=O)(=O)N1CCC2(CC1)CN(C(=O)Nc1cccc(C#N)c1)C2 | inactive |  |
| CN(C)S(=O)(=O)c1nc(Cl)c2[nH]cnc2n1 |  | 24.6% [at 11.4 µM] |
| CC1CC(OCC(O)CN2CCN(Cc3ccccc3)CC2)CC(C)(C)C1 (centres undefined) | inactive |  |
| CCCCOc1ccccc1N | 14.1 µM (active) |  |
| COc1ccccc1N1CCN(CCN(C(=O)C2CCCCC2)c2ccccn2)CC1 | inactive |  |
| Cc1cc(Cl)ccc1Oc1ncnc2oc(-c3ccccc3)cc12 | 1.12 µM (active) |  |
| COCCNc1ncnc2ccc(-c3ccccc3CN(C)C)cc12 | inactive |  |
| COCCn1c(=O)c(-c2cc(F)cc(F)c2)nc2cnc(N3CCN(C)CC3)nc21 | inactive |  |
| COc1cnc(NS(=O)(=O)c2ccc(N)cc2)nc1 | inactive |  |

| Structure (SMILES) | AC50 | activity, negative = inhibition |
| --- | --- | --- |
| CC(C)(C)NC[C@H](O)COc1cccc2c1CCC(=O)N2 | inactive |  |
| CCC(NC(=O)C1(C)CC1(Br)Br)c1ccc(C)cc1 (centres undefined) | 2.51 µM (active) |  |
| Cc1ccccc1N1C(=O)c2cc(S(N)(=O)=O)c(Cl)cc2N[C@H]1C | inactive |  |
| Cc1ccc(C(=O)Nc2ccc3nccnc3c2)cc1 | 14.1 µM (active) |  |
| O=C(c1sc2ccccc2c1Cl)N(Cc1ccccc1)C1CCS(=O)(=O)C1 (centres undefined) | 3.16 µM (active) |  |
| COc1cc(NC(=S)NC(=O)c2c(OC)cccc2OC)ccc1NC(=O)c1cccs1 | 2 µM (active) |  |
| CC(=O)OC[C@@H]1O[C@H](CCO/N=C(\C)CCN2CCCc3nc(C)c(C)cc32)C=C[C@@H]1OC(C)=O |  | 38.8% [at 11.4 µM] |
| C[C@@H](CCc1ccc(O)cc1)NCCc1ccc(O)c(O)c1 | inactive |  |
| O=C(NCc1ccccc1)C12CN(Cc3ccccc3)CC1C(c1cccc([N+](=O)[O-])c1)=NO2 (centres undefined) | 2.51 µM (active) |  |
| O=C(Oc1ccccc1)N1CCC2(CCCN(c3ccccc3)C2)CC1 | 15.8 µM (active) |  |
| COc1ccccc1CN1CC[C@@]2(CCCN(S(=O)(=O)c3ccccc3)C2)C1 | inactive |  |
| CCCCc1ccc(-c2csc(/C(C#N)=C/c3ccc(C)o3)n2)cc1 | 5.62 µM (active) |  |
| O=C(O)Cn1c(-c2ccccc2)nc2ccccc21 | inactive |  |
| CC(C)(C)n1ncc2c(=O)n(CC(=O)NCc3ccccc3Cl)cnc21 | 14.1 µM (active) |  |
| COCCNc1cc(-c2ccccc2C(F)(F)F)ncn1 | 7.94 µM (active) |  |
| N#CCCn1c(=O)c(-c2cc(F)cc(F)c2)nc2cnc(Nc3ccccc3)nc21 | inactive |  |
| Cc1ccc2c(c1)nnn2C1CCN(CC(=O)N2c3ccccc3CC2C)CC1 (centres undefined) | 10 µM (active) |  |
| O=C(CSc1cccc2cccnc12)OCC(=O)c1ccccc1 | 10 µM (active) |  |
| O=c1c(-c2cccs2)nc2cncnc2n1Cc1ccc(F)cc1 | 7.94 µM (active) |  |
| C1COC(NC(C2CC2)C2CC2)=N1 | inactive |  |

| Structure (SMILES) | AC50 | activity, negative = inhibition |
| --- | --- | --- |
| Cc1ccc(-n2nc3c(c2NC(=O)c2cccs2)CSC3)cc1 | 7.94 µM (active) |  |
| N#Cc1cccc(-c2cc(NCc3cccs3)ncn2)c1 | 10 µM (active) |  |
| FC(F)(F)c1ccccc1-c1nc(N2CCOCC2)c2ccccc2n1 | 15.8 µM (active) |  |
| CC(C)(C)c1ccc(NS(=O)(=O)c2ccc(N)cc2)cc1 | 0.398 µM (active) |  |
| CN(C)c1ccc(-c2cc(-n3ccnc3)ncn2)cc1 | 7.94 µM (active) |  |
| c1cncc(CNc2ccnc(-c3ccc4c(c3)OCO4)n2)c1 | 5.01 µM (active) |  |
| CCOC(=O)N/N=C1/C[C@@H](O)[C@@H](O)[C@@H]2[C@@H]3C(=O)N(C4CCCCC4)C(=O)[C@H]3CC[C@@H]12 |  | -22.2% [at 11.4 µM] |
| CCS(=O)(=O)Nc1ccc(C2=NN(C(=O)c3ccco3)C(c3ccc(C)cc3)C2)cc1 (centres undefined) | 11.2 µM (active) |  |
| CNC(=O)Oc1ccc2c(c1)[C@@]1(C)CCN(C)[C@@H]1N2C | inactive |  |
| Cc1sc2ccccc2[n+]1CCC(C)S(=O)(=O)[O-] (centres undefined) | inactive |  |
| CN1CCN(c2ncnc3ccc(-c4cccc(C#N)c4)cc23)CC1 | inactive |  |
| COc1ncc2nc(-c3cc(F)cc(F)c3)c(=O)n(CCC#N)c2n1 | inactive |  |
| O=C(CCN1CCCCC1)c1csc2ccccc12 |  | -22.7% [at 11.4 µM] |
| CC(C)(SCc1ccccc1)[C@H](N)C(=O)O |  | 1.45% [at 11.4 µM] |
| CCN(CC)c1ncnc2c1sc1nc(C)cc(C)c12 | 14.1 µM (active) |  |
| NCCCCNS(=O)(=O)c1ccc2c(Cl)cccc2c1 | 0.00251 µM (active) |  |
| COc1ccc(CN2C(=O)c3ccccc3C(/C=N\OCc3ccc(F)cc3)C2=O)cc1 (centres undefined) | 2.51 µM (active) |  |
| Cc1nn(S(=O)(=O)c2cccs2)c(C)c1Sc1ccc([N+](=O)[O-])cc1 | 0.562 µM (active) |  |
| O=C(CSc1nc2ccccc2s1)c1sc2sc3ccccc3[n+]2c1O |  | -17.6% [at 11.4 µM] |
